MITF inh: MITF inhibition; TRPM1 promoter luciferase, luminescence, 24 h; inhibition, % (test concentration not listed); actives 0.28% (n = 37,000); AID 2240; in the data active = inhibition above about 85%; inconclusive = no clear call, values can overlap the other calls; inactive = below about 68%;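 also: human melanocyte line stably carrying TRPM1 promoter luciferase reporter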
Hedgehog inh: Sonic Hedgehog pathway inhibition; actives 2.1% (n = 22,000); AID 2313; inhibition, % (no concentration beside the values); Shh-LIGHT2 Gli-luciferase reporter, 30 h;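 active = mean inhibition across valid replicates above about 65%, limit read from the data; inconclusive = mean under the limit, yet half or more replicates past it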;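 also: pathway switched on by Shh-conditioned medium diluted 1 in 25 in low serum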
NOMO-1 viab: STK33 inhibitor candidate reducing NOMO-1 cell viability. inhibition, % (test concentration not listed). NOMO-1 AML viability, CellTiter-Glo luminescence, 72 h. actives 7.5% (n = 37,000); in the data active = inhibition above about 80%; inconclusive = no clear call, values can overlap the other calls
PD-1 reversal: activators reversing PD-1 mediated T-cell inhibition; primary human CD4 T cells, PD-L1 beads, CellTiter-Glo 96 h; activation, % (concentration not given with the values); 29,000 tested, under 10 active; AID 2316; call rule not given here;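 also: 0% = median vehicle wells and 100% = positive control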
An asterisk follows results filed as active; ? = inconclusive; / = no result given. The list is not random: actives were taken first. Their share in the collection is about 8.1%.

SMILES	MITF inh	Hedgehog inh	NOMO-1 viab	PD-1 reversal
COCCNC(=S)N1CCN(Cc2ccco2)CC1	-6	/	0	3
O=C(c1ccccc1)N(c1ccccc1)c1ccccc1	13	50	39	-1
CC(C)NC(=O)Nc1cccc2c1O[C@H](CN(C)C(=O)Nc1ccc(C(F)(F)F)cc1)[C@H](C)CN([C@@H](C)CO)C2=O	-1	-12	34	-1
O=C(Oc1cc(=O)oc2c1c(=O)n1c3c(cccc23)CC1)c1ccccc1	-8	-55	140*	-1
C[C@@H]1CN([C@@H](C)CO)C(=O)c2cccc(NC(=O)Nc3ccc4c(c3)OCO4)c2O[C@H]1CN(C)Cc1ccc(C(=O)O)cc1	-49	-41	14	1
C[C@@H]1CN([C@H](C)CO)C(=O)Cc2cc(NC(=O)Cc3cn(C)c4ccccc34)ccc2O[C@@H]1CN(C)Cc1ccc(Cl)c(Cl)c1	20	-16	95*	-3
O=C1C[C@H](c2ccccc2)Oc2c(Cc3ccccc3O)c(O)cc(O)c21	92*	-25	18	-1
Nc1nc(Cl)nc2c1ncn2C1C[C@@H](O)C(CO)O1 (stereo not given in full)	49	72*	98*	-24
C[C@H](CO)N1C[C@H](C)[C@@H](CN(C)Cc2ccccc2)Oc2c(NC(=O)Nc3ccc(F)cc3)cccc2C1=O	-10	-6	98*	-5
C[C@@H]1CN([C@H](C)CO)C(=O)Cc2cc(NC(=O)Nc3ccc(C(F)(F)F)cc3)ccc2O[C@@H]1CN(C)Cc1ccc2c(c1)OCO2	26	34	115*	-9
C=C1C(=O)O[C@@H]2[C@H]1[C@H](O)C[C@]1(C)[C@@H](O)CC=C(C)[C@@H]21	8	-11	115*	-3
C[C@@H]1CCCCO[C@@H](CN(C)C)[C@@H](C)CN([C@H](C)CO)C(=O)c2cc(NC(=O)c3ccccc3)ccc2O1	0	-4	123*	/
C[C@H]1CN([C@@H](C)CO)C(=O)c2cc(NS(=O)(=O)c3ccc(Cl)cc3)ccc2O[C@H]1CN(C)Cc1ccc(-c2ccccc2)cc1	10	-10	62	1
C[C@@H]1CN([C@@H](C)CO)C(=O)c2cccc(NC(=O)CCCCCC(=O)Nc3ccccc3N)c2O[C@@H]1CN(C)Cc1ccc2c(c1)OCO2	17	/	?	-1
Cc1ccc(C(C)C)c(OCC(=O)Nc2ncc(I)cc2C)c1	5	/	-3	-2
CC(C)NC(=O)Nc1ccc2c(c1)CC(=O)N([C@@H](C)CO)C[C@H](C)[C@H](CN(C)Cc1ccc(Oc3ccccc3)cc1)O2	-25	?	4	/
COc1ccccc1CC(=O)Nc1ccc(-c2nc3ccccc3[nH]2)cc1	72	/	135*	-6
C[C@@H]1CCCCO[C@@H](CN(C)Cc2ccc(Cl)c(Cl)c2)[C@@H](C)CN([C@H](C)CO)C(=O)c2cc(NS(=O)(=O)c3ccc(F)cc3)ccc2O1	20	-48	99*	-5
C[C@@H]1CN([C@H](C)CO)C(=O)Cc2cc(NC(=O)Nc3ccc(C(F)(F)F)cc3)ccc2O[C@H]1CN(C)S(=O)(=O)c1cccs1	4	/	12	3
C[C@H]1CN([C@@H](C)CO)C(=O)c2cc(NS(=O)(=O)c3ccc(F)cc3)ccc2O[C@H]1CN(C)Cc1ccc(Cl)c(Cl)c1	1	14	11	1
C[C@@H]1CN([C@@H](C)CO)C(=O)c2cc(NC(=O)Nc3ccc(C(F)(F)F)cc3)ccc2O[C@@H]1CN(C)C(=O)Nc1ccc(F)cc1	51	57	113*	-6
Cc1ccc(S(=O)(=O)Nc2ccc3c(c2)C(=O)N([C@@H](C)CO)C[C@@H](C)[C@@H](CN(C)Cc2ccc(Cl)c(Cl)c2)O3)cc1	75	15	117*	-2
COc1ccc(-c2cc(C(F)(F)F)nc(SCC(=O)Nc3ccc(C)cc3)n2)cc1	20	/	49	-1
COC(=O)C(=O)CC(=O)c1c(F)c(F)c(OC)c(F)c1F	-6	-19	-15	5
Cn1cnc([N+](=O)[O-])c1Sc1ncnc2nc[nH]c12	23	22	119*	2
C=C1C(=O)O[C@H]2[C@H]1[C@@H](OC(=O)/C(C)=C\C)C(OC(C)=O)/C(C(=O)OC)=C\CC[C@@]1(C)O[C@H]21 (stereo not given in full)	53	-72	109*	-13
CCOC(=O)C1CCN(C(=O)Nc2ccc3snnc3c2)CC1	-4	/	106*	0
CS(=O)(=O)N(CC(=O)Nc1ccc(Cl)c(C(F)(F)F)c1)c1cccc(C(F)(F)F)c1	27	/	?	-6
C[C@H]1CN([C@@H](C)CO)C(=O)Cc2cc(NS(=O)(=O)c3ccc(F)cc3)ccc2O[C@@H]1CN(C)Cc1ccc(-c2ccccc2)cc1	31	40	122*	/
